Assay results published in PubChem BioAssay (NCATS).
Inconclusive results are not listed. Entries that show only a call come without a potency. Activity calls are given as the source filed them. Calls follow the shape of the dose curve; as a rule, active = well fitted inhibition curve with a large enough effect; inconclusive = small, poorly fitted or top-dose-only effect; inactive = flat fitted curve, though single readings scatter.

Assays:
Assay in all cases: qHTS profiling for inhibitors of Plasmodium falciparum proliferation (AID 504749); also: nearly all actives have a fitted effect of over 60% in size
Conditions in all cases: P. falciparum in erythrocytes, SYBR Green DNA, 72 h; series mostly up to 28.7 µM
[1] = tested on: CP217
How it was run: (§1)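 In a 72 h erythrocytic culture (37 C, humidified, 5% CO2) at 2.5% hematocrit and 0.3% starting parasitemia, compounds were tested; SYBR Green I in detergent lysis buffer stained parasite DNA overnight.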

[2] = tested on: CP237
How it was run: as §1

[3] = tested on: CP238
How it was run: as §1

[4] = tested on: CP247
How it was run: as §1

[5] = tested on: CP250
How it was run: as §1

[6] = tested on: CP252
How it was run: as §1

[7] = tested on: CP256
How it was run: as §1

[8] = tested on: CP260
How it was run: as §1

[9] = tested on: CP262
How it was run: as §1

[10] = tested on: CP265
How it was run: as §1

[11] = tested on: CP266
How it was run: as §1

[12] = tested on: CP268
How it was run: as §1

[13] = tested on: CP269
How it was run: as §1

[14] = tested on: CP286
How it was run: as §1

[15] = tested on: CP291
How it was run: as §1

[16] = tested on: CP297
How it was run: as §1

[17] = tested on: CP305
How it was run: as §1

[18] = tested on: CP315
How it was run: as §1

[19] = tested on: CP325
How it was run: as §1

[20] = tested on: CP329
How it was run: as §1
Potency is read from the fitted curve at half-maximal effect.

Row | SMILES | Potency [1] | Potency [2] | Potency [3] | Potency [4] | Potency [5] | Potency [6] | Potency [7] | Potency [8] | Potency [9] | Potency [10] | Potency [11] | Potency [12] | Potency [13] | Potency [14] | Potency [15] | Potency [16] | Potency [17] | Potency [18] | Potency [19] | Potency [20]
1 | COc1cc(C)c(Cc2cnc(N)nc2N)cc1OC | inactive | inactive | inactive | inactive | inactive | inactive | inactive | inactive | inactive | inactive | inactive | inactive | inactive | inactive | inactive | inactive | inactive | inactive | inactive | inactive
2 | CC(=O)Oc1ccc(C2(c3ccc(OC(C)=O)cc3)C(=O)Nc3ccccc32)cc1 | inactive | inactive | inactive | inactive | inactive | inactive | inactive | inactive | inactive | inactive | inactive | inactive | inactive | inactive | inactive | inactive | inactive | inactive | inactive | inactive
3 | C[C@H](N)[C@H](O)c1cccc(O)c1 | inactive | inactive | inactive | inactive | inactive | inactive | inactive | inactive | inactive | inactive | inactive | inactive | inactive | inactive | inactive | inactive | inactive | inactive | inactive | inactive
4 | O=Cc1ccccc1C=O | inactive | inactive | inactive | inactive | inactive | inactive | inactive | inactive | inactive | inactive | inactive | inactive | inactive | inactive | inactive | inactive | inactive | inactive | inactive | inactive
5 | NS(=O)(=O)c1cc2c(cc1Cl)NC(CSCc1ccccc1)=NS2(=O)=O | inactive | inactive | inactive | inactive | inactive | inactive | inactive | inactive | inactive | inactive | inactive | inactive | inactive | inactive | inactive | inactive | inactive | inactive | inactive | inactive
6 | COc1ccc(S(=O)(=O)Nc2nnc(CC(C)C)s2)cc1 | inactive | inactive | inactive | inactive | inactive | inactive | inactive | inactive | inactive | inactive | inactive | inactive | inactive | inactive | inactive | inactive | inactive | inactive | inactive | inactive
7 | CCCCC(CC)COC(=O)c1ccccc1O (configuration not stated) | inactive | inactive | inactive | inactive | inactive | inactive | inactive | inactive | inactive | inactive | inactive | inactive | inactive | inactive | inactive | inactive | inactive | inactive | inactive | inactive
8 | CCC(=O)Nc1ccc(O)cc1 | inactive | inactive | inactive | inactive | inactive | inactive | inactive | inactive | inactive | inactive | inactive | inactive | inactive | inactive | inactive | inactive | inactive | inactive | inactive | inactive
9 | C#CCN(C)Cc1ccccc1 | inactive | inactive | inactive | inactive | inactive | inactive | inactive | inactive | inactive | inactive | – | inactive | inactive | inactive | inactive | – | inactive | inactive | inactive | inactive
10 | Nc1ncnc2c1ncn2[C@@H]1O[C@H](CO)[C@@H](O)[C@H]1O | inactive | inactive | inactive | inactive | inactive | inactive | inactive | inactive | inactive | inactive | inactive | inactive | inactive | inactive | inactive | – | inactive | inactive | inactive | inactive
11 | NC(CSCC(=O)O)C(=O)O (configuration not stated) | inactive | inactive | inactive | inactive | inactive | inactive | inactive | inactive | inactive | inactive | – | inactive | inactive | inactive | inactive | inactive | inactive | inactive | inactive | inactive
12 | O=S(=O)(O)NC1CCCCC1 | inactive | inactive | inactive | inactive | – | inactive | inactive | inactive | inactive | inactive | inactive | inactive | inactive | inactive | inactive | inactive | inactive | inactive | inactive | inactive
13 | CC[C@@]1(c2ccccc2)NC(=O)N(C)C1=O | inactive | inactive | inactive | inactive | inactive | inactive | inactive | inactive | – | inactive | inactive | inactive | inactive | inactive | inactive | inactive | inactive | inactive | inactive | inactive
14 | O=c1cc[nH]c(=S)[nH]1 | inactive | inactive | inactive | inactive | inactive | inactive | inactive | inactive | inactive | inactive | inactive | inactive | inactive | inactive | inactive | – | inactive | inactive | inactive | inactive
15 | Cn1c(=O)c2c(ncn2CC2OCCO2)n(C)c1=O | inactive | inactive | inactive | inactive | inactive | inactive | inactive | inactive | inactive | inactive | inactive | inactive | inactive | inactive | inactive | – | inactive | inactive | inactive | inactive
16 | Cc1cc(N)c2ccccc2[n+]1CCCCCCCCCC[n+]1c(C)cc(N)c2ccccc21 | 447 nM (active) | 126 nM (active) | 282 nM (active) | 1580 nM (active) | 708 nM (active) | 447 nM (active) | 79.4 nM (active) | 631 nM (active) | 181 nM (active) | 0.4 nM (active) | – | 572 nM (active) | 510 nM (active) | 447 nM (active) | 405 nM (active) | 405 nM (active) | 228 nM (active) | 721 nM (active) | 572 nM (active) | 642 nM (active)
17 | Nc1nc2c(ncn2CCC(CO)CO)c(=O)[nH]1 | inactive | inactive | inactive | inactive | inactive | inactive | inactive | inactive | inactive | inactive | – | inactive | inactive | inactive | inactive | inactive | inactive | inactive | inactive | inactive
18 | C[C@@H]1CN(c2c(F)c(F)c3c(=O)c(C(=O)O)cn(C4CC4)c3c2F)C[C@H](C)N1 | inactive | inactive | inactive | inactive | inactive | inactive | inactive | inactive | inactive | inactive | inactive | inactive | inactive | inactive | inactive | inactive | inactive | inactive | inactive | inactive
19 | O=C1NC(=O)[C@@]2(CCOc3ccc(F)cc32)N1 | inactive | inactive | inactive | inactive | inactive | inactive | inactive | inactive | inactive | inactive | – | inactive | inactive | inactive | inactive | inactive | inactive | inactive | inactive | inactive
20 | CCCCN1CCCC[C@H]1C(=O)Nc1c(C)cccc1C | inactive | 8910 nM (active) | inactive | inactive | inactive | inactive | inactive | inactive | inactive | – | inactive | inactive | inactive | inactive | – | inactive | inactive | inactive | inactive | inactive
21 | O=S(=O)(O)c1cc(I)c(O)c2ncccc12 | inactive | inactive | inactive | inactive | inactive | inactive | inactive | – | inactive | inactive | inactive | inactive | inactive | inactive | inactive | inactive | inactive | inactive | inactive | inactive
22 | CC(C)(C)NCC(O)COc1ccc(NC(=O)NC2CCCCC2)cc1 (configuration not stated) | inactive | inactive | inactive | – | inactive | inactive | inactive | inactive | inactive | inactive | inactive | inactive | inactive | inactive | inactive | inactive | inactive | inactive | inactive | inactive
23 | NC1CCN(c2cccc(Cl)n2)CC1 | inactive | 12600 nM (active) | inactive | inactive | inactive | inactive | inactive | inactive | inactive | inactive | inactive | inactive | inactive | inactive | inactive | – | inactive | inactive | inactive | inactive
24 | O=C(O)c1ccccc1O | inactive | inactive | inactive | inactive | inactive | inactive | inactive | inactive | inactive | inactive | inactive | inactive | inactive | inactive | inactive | – | inactive | inactive | inactive | inactive
25 | CC(C)(C)C(=O)NCCCC(=O)O | inactive | inactive | inactive | inactive | inactive | inactive | inactive | – | inactive | inactive | inactive | inactive | inactive | inactive | 12000 nM (active) | inactive | inactive | inactive | inactive | inactive
26 | CCCCc1ncc(/C=C(\Cc2cccs2)C(=O)O)n1Cc1ccc(C(=O)O)cc1 | inactive | inactive | inactive | inactive | inactive | inactive | inactive | inactive | inactive | inactive | inactive | inactive | inactive | inactive | inactive | inactive | inactive | inactive | inactive | inactive
